Among the data in ChEMBL document CHEMBL3433997, “St. Jude Leishmania screening dataset” (2016) are inhibition values, retold here.

Common to all, as to assay type: functional
The target in assay [1] is Solute carrier family 2, facilitated glucose transporter member 1 (Homo sapiens) (UniProt P11166). The assay is described as follows: ST_JUDE_LEISH: Cytotoxicity at 2uM final concentration against transgenic Leishmania Mexicana promastigotes LmGLUT1 that are glucose transport deficient and complemented with the human glucose transporter GLUT1. Activity is measured by DNA content using SYBR green in vitro.
Sequence of Solute carrier family 2, facilitated glucose transporter member 1 (Homo sapiens) (P11166 whole entry): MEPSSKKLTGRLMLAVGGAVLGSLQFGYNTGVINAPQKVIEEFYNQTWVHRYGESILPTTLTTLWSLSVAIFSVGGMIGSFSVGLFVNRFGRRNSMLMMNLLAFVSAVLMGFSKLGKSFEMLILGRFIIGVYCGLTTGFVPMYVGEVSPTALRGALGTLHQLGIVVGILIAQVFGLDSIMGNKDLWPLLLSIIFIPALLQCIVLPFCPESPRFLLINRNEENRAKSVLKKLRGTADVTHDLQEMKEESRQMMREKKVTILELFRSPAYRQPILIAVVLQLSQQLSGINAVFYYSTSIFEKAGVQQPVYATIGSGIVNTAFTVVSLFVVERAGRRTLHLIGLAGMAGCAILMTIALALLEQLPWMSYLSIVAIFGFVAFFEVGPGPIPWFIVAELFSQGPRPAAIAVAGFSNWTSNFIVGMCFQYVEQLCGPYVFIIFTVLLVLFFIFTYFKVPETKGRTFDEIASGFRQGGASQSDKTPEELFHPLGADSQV

Assay [2] addresses Hexose transporter 1 (Plasmodium falciparum) (UniProt O97467). The assay can be described thus: ST_JUDE_LEISH: Cytotoxicity at 2uM final concentration against transgenic Leishmania Mexicana promastigotes LmPfHT that are glucose transport deficient and complemented with the Plasmodium falciparum hexose transporter. Activity is measured by DNA content using SYBR green in vitro.

For assay [3], the target named is Glucose transporter (Leishmania mexicana) (UniProt O61059). The assay is described as follows: ST_JUDE_LEISH: Cytotoxicity at 2uM final concentration against transgenic Leishmania Mexicana promastigotes LmGT2 that are glucose transport deficient and complemented with the L. Mexicana glucose transporter 2. Activity is measured by DNA content using SYBR green in vitro.

One may read the inhibition as the relative decrease from the control value, in per cent. As for `CCN(CC)/C(=N/C(=N)NCc1ccc(Cl)cc1Cl)NCCCCCCN/C(=N\C(=N)NCc1ccc(Cl)cc1Cl)N(CC)CC`, the figures for the inhibition in assay [1], in assay [2] and in assay [3] were 1.61%, 1.69% and 1.51%, respectively.

For `O=C(Nc1ccc(-n2ccc(C(F)(F)F)n2)cc1)c1cccs1`, the inhibition in assay [1] turned out to be 0.18%; in assay [2], 0.85%; in assay [3] it was 0.42%.

Turning to `Cc1nn(-c2ccccc2)nc1C(=O)NC1CCN(CCNC(=O)c2ccc(Cl)c(Cl)c2)CC1`, the inhibition in assay [1] stood at 0.92%; in assay [2], 2.53%; in assay [3], 1.85%.

For the compound `CCNc1cc(C(=O)N[C@@H](Cc2ccccc2)[C@H](O)CNC2(CC)CC2)cc(N2CCCCS2(=O)=O)c1`, the inhibition in assay [1] is -3.85%; in assay [2] it was 2.01%; in assay [3] it was -2.45%.

Take `COc1cc(Cc2cnc(N)nc2N)cc(OCCCCC2NC(=O)NC2=O)c1OC` (stereo not drawn): the inhibition in assay [1] was found to be 14.8%; in assay [2] it was 14.5%; in assay [3] it was 11.6%.

In the case of `CC1CCCCN1S(=O)(=O)c1ccc(NC(=O)c2cc(-c3ccccc3O)n[nH]2)cc1` (stereo not drawn), the inhibition in assay [1] was 1.2%; in assay [2], 1.81%; in assay [3], -1.06%.

Consider `O=C(Nc1nc2cc(S(=O)(=O)NCc3ccc(Cl)c(Cl)c3)ccc2n1CCCN1CCCC1)c1ccc(Cl)cc1`, for which the values for the inhibition in assay [1], in assay [2] and in assay [3] were 1.48%, 1.6% and 3.04%, respectively.

In the case of `CCN(CC)CCN(Cc1ccc(-c2ccc(C(F)(F)F)cc2)cc1)C(=O)CN1C(CCc2cccc(F)c2F)=NS(=O)(=O)c2ccccc21`, the inhibition in assay [1] was -0.85%; in assay [2], -0.42%; in assay [3], -3.12%.

Regarding `COc1cc2c(c(Cl)c1OC)CCN(C(=O)C(F)(F)F)CC2c1ccccc1` (stereo not drawn), the inhibition in assay [1] amounted to 6.36%; in assay [2], 5.47%; in assay [3], 4.64%.

As for `CCN(CC)S(=O)(=O)c1cc(-c2ccc(=O)n(CC(=O)c3ccc(C)cc3)n2)ccc1C`, the inhibition in assay [1] worked out at 4.68%; in assay [2], 6.23%; in assay [3], 2.45%.

For the compound `O=C(Nc1ccc(Cn2ncc(N3CCCNCC3)c(Cl)c2=O)cc1)Nc1cc(F)cc(C(F)(F)F)c1`, the inhibition was found to be 2.7% in assay [1], 3.7% in assay [2] and 0.99% in assay [3].

As for `CC1(C)N=C(N)N=C(N)N1OCc1cc2ccccc2cc1CON1C(N)=NC(N)=NC1(C)C`, the inhibition in assay [1] worked out at 1.9%; in assay [2], 1.86%; in assay [3], 0.5%.

Turning to `CCN(Cc1ccccc1)C1CCN(Cc2cc(Br)ccc2O)CC1`, the inhibition in assay [1] stood at 2.39%; in assay [2] it was 2.05%; in assay [3], 2.71%.

With `O=C(Cc1ccc[n+]([O-])c1)Nc1cccc(-c2cccc(-c3nc4cc(F)ccc4[nH]3)c2)c1`, the inhibition in assay [1] came to 1.61%; in assay [2] it was 1.76%; in assay [3], 4.13%.

On to `COc1cc(F)c2ncc(Cl)c([C@@H](O)CN3CCC(NCc4cc5c(cn4)OCCO5)CC3)c2c1`, for which the inhibition came to 9.42% in assay [1], 8.83% in assay [2] and 5.13% in assay [3].

As for `CCn1c(-c2nonc2N)nc2cnc(Oc3cccc(NC(=O)c4ccc(OCCN5CCCC5)cc4)c3)cc21`, the inhibition in assay [1] is 7.41%; in assay [2], 9.98%; in assay [3], 7.84%.

For the compound `CCCc1cc2c3c(N)nc(N)nc3ccc2n1CC`, the figures for the inhibition in assay [1], in assay [2] and in assay [3] were 6.73%, 8.39% and 4.29%, respectively.

For the compound `COc1ccc2nccc([C@@H](O)CN3CCC(NCc4ccc5c(c4)NC(=O)CO5)CC3)c2c1`, the inhibition in assay [1] stood at 1.26%; in assay [2], 1.94%; in assay [3], 1.91%.

Consider `CN(C)CCN(C)Cc1ccc(-c2cccc(NC(=O)c3cccc(C#N)c3)c2)cc1`, for which the figures for the inhibition in assay [1], in assay [2] and in assay [3] were 15.4%, 10.9% and 8.24%, respectively.

On to `CCC(C(C)C)n1ccc2c3c(N)nc(N)nc3ccc21` (stereo not drawn), for which the inhibition worked out at 81.6% in assay [1], 84.6% in assay [2] and 66.6% in assay [3].

Turning to `CCOc1cc(C)ccc1C1CCN(CCCCNC(=O)c2ccc(NC(=O)c3cc(Cl)cc(Cl)c3)cc2)CC1`, the figures for the inhibition in assay [1], in assay [2] and in assay [3] were 2.78%, 0.36% and 1.02%, respectively.

For the compound `CCOc1cc(CC)ccc1C1CCN(CCN2CCC(CNC(=O)c3ccc(-c4ccc(C#N)cc4)cc3)CC2)CC1`, the inhibition in assay [1] is 16.2%; in assay [2], 13%; in assay [3], 13.1%.

`CC(C)(C)c1cc(CN2CCN(Cc3ccccc3)CC2)cc(C(C)(C)C)c1O`: the inhibition amounted to 1.34% in assay [1], 2.9% in assay [2] and 2.7% in assay [3].

In the case of `COc1ccc2nccc([C@@H](O)CN3CCC(NCCOc4cccc(F)c4F)CC3)c2c1`, the inhibition was 4.54% in assay [1], 4.96% in assay [2] and -0.41% in assay [3].

Consider `COc1cc(Cc2cnc(NCCN3CCNCC3)nc2N)ccc1OCc1ccc(C(F)(F)F)cc1`, for which the results for the inhibition in assay [1], in assay [2] and in assay [3] were 3.49%, 4.49% and 6.93%, respectively.

On to `C=CCOC(=O)N1CCC(CNCc2cccc(-c3cccc(-c4nc5cc(F)ccc5[nH]4)c3)c2)C1` (stereo not drawn), for which the inhibition was 1.39% in assay [1], 0.9% in assay [2] and -0.93% in assay [3].

For `N=c1c(C(=O)NCc2ccccc2)cc2c(=O)n3ccccc3nc2n1CCc1ccccc1`, the values for the inhibition in assay [1], in assay [2] and in assay [3] were 3.5%, 4.07% and 2.34%, respectively.

Turning to `CCc1cc2c3c(N)nc(N)nc3ccc2n1C(CC)CC`, the figures for the inhibition in assay [1], in assay [2] and in assay [3] were 71.2%, 72.7% and 65.2%, respectively.

With `Cc1cccc2nc(-c3ccc(-c4cccc(CNCc5cccc(N)c5)c4)s3)[nH]c12`, the inhibition in assay [1] was determined as 2.48%; in assay [2] it was 1.7%; in assay [3] it was 2.35%.

As to `Cc1ccc(Cl)c2sc(N3CCN(C(=O)c4ccc([N+](=O)[O-])o4)CC3)nc12`, the inhibition in assay [1] is 62.4%; in assay [2], 54.6%; in assay [3], 27.6%.

Turning to `CN(C)CCCn1c(C(=O)OC(c2ccccc2)c2ccccc2)cc2cc(OCc3ccccc3)ccc21`, the inhibition in assay [1] is -0.72%; in assay [2] it was 0.08%; in assay [3], -2.32%.
